The text below walks through data of PubChem BioAssay.

The source made the active and inactive calls.

A short description of test [1]: optical density shifts of acrAB sulA E. coli – strain DRC41, OD650, 48 h, E. coli filamentation inducer project, primary screen (AID 1152).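 Further: E. coli MC1000 strain DRC41 lacking acrAB efflux pump and sulA.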 As to conditions: higher = more signal, called active from +8 up or from −8 down.
Test [2] is described as follows: probe aLefty1 binding on compound microarray – biochemical, small-molecule microarray, 635/667 nm fluorescence, primary screen (AID 1153).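 Further: score merges spot fluorescence with signal-to-noise ratio from the scanned slide images.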 The following applies: higher = more signal.
The nature of test [3]: plasmodial surface anion channel blockers, osmotic lysis – cell-based, P. falciparum Indochina, OD700, 1 h, primary screen (AID 1154). The following applies: P. falciparum Indochina infected RBC osmotic lysis, higher = more signal, called active from +8 up or from −8 down.
Test [4] is described as follows: plasmodial surface anion channel blockers, osmotic lysis – cell-based, P. falciparum Indochina, OD700, 2 h, primary screen (AID 1155).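 Further: lysis reports solute entry through the parasite surface anion channel PSAC.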 As to conditions: P. falciparum Indochina infected erythrocytes, higher = more signal, called active from +8 up or from −8 down.
A short description of test [5]: changes in parasitized red cell lysis, either direction – P. falciparum Indochina, OD700, 3 h, PSAC antagonist project, primary screen (AID 1156). The following applies: P. falciparum-infected erythrocytes, osmotic lysis, higher = more signal, called active from +8 up or from −8 down.
Test [6] can be described thus: plasmodial surface anion channel blockers, osmotic lysis – cell-based, P. falciparum Indochina, OD700, 18 h, primary screen (AID 1157). As to conditions: P. falciparum Indochina infected erythrocytes, osmotic lysis OD700, 18 h; higher = more signal, called active from +8 up or from −8 down.
Test [7] is described as follows: S6 kinase pathway phospho-S6 level changes – cell-based, A549, cytoblot, luminescence, serum-stimulated, primary screen (AID 1158).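 Further: serum-stimulated A549 lung adenocarcinoma cells; signal is phosphorylated S6 detected by cytoblot immunostaining with HRP secondary.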 As to conditions: 5 h, higher = more signal.
The target of test [8] is NADPH oxidase 2 (Homo sapiens) (UniProt P04839). Nature of the test: compounds shifting NOX2 Amplex Red fluorescence – cell-based, HEK293-NOX2, PMA-stimulated, NOX inhibitor project, primary screen (AID 1159). Further: test concentration not given here. The following applies: 45 min, higher = more signal, called active from +8 up or from −8 down.
Sequence of NADPH oxidase 2 (Homo sapiens) (P04839 whole entry, looked up): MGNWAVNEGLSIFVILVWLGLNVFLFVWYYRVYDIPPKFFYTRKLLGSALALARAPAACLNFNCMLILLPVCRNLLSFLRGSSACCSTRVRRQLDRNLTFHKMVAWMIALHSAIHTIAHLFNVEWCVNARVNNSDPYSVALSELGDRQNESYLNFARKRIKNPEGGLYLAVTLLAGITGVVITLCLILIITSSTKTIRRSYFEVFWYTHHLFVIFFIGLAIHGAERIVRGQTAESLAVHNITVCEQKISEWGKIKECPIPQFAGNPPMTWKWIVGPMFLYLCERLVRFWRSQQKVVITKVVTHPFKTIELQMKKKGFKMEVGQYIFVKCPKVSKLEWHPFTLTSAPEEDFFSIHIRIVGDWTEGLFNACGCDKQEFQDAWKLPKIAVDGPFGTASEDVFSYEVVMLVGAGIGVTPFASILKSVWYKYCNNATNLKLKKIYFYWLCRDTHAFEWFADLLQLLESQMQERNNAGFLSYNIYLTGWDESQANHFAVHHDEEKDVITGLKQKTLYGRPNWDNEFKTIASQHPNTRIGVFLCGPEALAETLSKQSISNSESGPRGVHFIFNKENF
In test [9] the target is NADPH oxidase 4 (Homo sapiens) (UniProt Q9NPH5). The test can be described thus: compounds shifting NOX4 Amplex Red fluorescence – cell-based, HEK293-NOX4, tetracycline-induced, NOX inhibitor project, primary screen (AID 1160). The following applies: HEK293-NOX4, Amplex Red H2O2 fluorescence, 45 min; higher = more signal, called active from +8 up or from −8 down.
Sequence of NADPH oxidase 4 (Homo sapiens) (Q9NPH5 whole entry, looked up): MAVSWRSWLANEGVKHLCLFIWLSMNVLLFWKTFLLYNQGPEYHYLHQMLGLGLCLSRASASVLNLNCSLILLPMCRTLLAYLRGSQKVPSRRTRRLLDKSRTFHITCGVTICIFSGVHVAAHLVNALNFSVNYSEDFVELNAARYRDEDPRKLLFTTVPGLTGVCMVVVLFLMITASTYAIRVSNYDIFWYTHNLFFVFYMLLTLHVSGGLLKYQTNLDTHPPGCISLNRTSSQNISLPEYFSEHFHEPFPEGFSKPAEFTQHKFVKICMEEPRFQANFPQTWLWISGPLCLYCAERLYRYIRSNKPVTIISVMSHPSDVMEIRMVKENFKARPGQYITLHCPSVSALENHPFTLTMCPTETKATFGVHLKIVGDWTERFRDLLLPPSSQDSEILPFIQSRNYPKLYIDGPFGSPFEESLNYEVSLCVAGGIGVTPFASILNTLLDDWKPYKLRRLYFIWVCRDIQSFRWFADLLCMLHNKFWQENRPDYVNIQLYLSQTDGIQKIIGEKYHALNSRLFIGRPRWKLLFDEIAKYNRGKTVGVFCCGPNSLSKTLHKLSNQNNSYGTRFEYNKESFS
In test [10] the target is NADPH oxidase 5 (Homo sapiens) (UniProt Q96PH1). Nature of the test: compounds shifting NOX5 Amplex Red fluorescence – cell-based, HEK293-NOX5, NOX inhibitor project, primary screen (AID 1161). The following applies: HEK293-NOX5, ionomycin, 45 min, higher = more signal.
Sequence of NADPH oxidase 5 (Homo sapiens) (Q96PH1 whole entry, looked up): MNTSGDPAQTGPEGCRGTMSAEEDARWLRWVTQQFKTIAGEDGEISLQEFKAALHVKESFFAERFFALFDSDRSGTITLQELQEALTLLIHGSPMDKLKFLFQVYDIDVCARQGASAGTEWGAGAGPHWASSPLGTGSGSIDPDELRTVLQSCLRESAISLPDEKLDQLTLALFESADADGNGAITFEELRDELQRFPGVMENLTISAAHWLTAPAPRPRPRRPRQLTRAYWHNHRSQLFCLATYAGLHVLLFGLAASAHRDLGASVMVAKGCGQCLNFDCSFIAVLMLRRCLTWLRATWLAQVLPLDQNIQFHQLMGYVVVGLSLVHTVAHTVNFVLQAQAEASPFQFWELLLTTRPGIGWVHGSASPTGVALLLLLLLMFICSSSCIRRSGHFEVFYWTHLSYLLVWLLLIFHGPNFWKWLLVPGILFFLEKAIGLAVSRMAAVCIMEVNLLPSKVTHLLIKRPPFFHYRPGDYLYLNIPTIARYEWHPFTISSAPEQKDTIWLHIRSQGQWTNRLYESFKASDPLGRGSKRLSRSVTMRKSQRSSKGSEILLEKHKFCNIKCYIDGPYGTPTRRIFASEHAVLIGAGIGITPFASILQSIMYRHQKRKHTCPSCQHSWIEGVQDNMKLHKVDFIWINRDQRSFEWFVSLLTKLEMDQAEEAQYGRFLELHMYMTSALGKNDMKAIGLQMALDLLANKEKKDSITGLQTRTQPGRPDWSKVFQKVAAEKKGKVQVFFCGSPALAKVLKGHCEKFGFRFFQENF
The nature of test [11]: compound effects on lung adenocarcinoma cell viability – A549, calcein-AM fluorescence, 48 h, basal, profiling panel (AID 1162). Further: test concentration not given here. As to conditions: higher = more signal.
The nature of test [12]: compound effects on differentiated 3T3-L1 adipocyte viability – cell-based, 3T3-L1 adipocytes, calcein-AM fluorescence, 48 h, basal, profiling panel (AID 1163). Further: test concentration not given here. As to conditions: 3T3-L1 adipocytes viability, higher = more signal.
Test [13] can be described thus: compound effects on hepatocellular carcinoma cell viability – HepG2, calcein-AM fluorescence, 48 h, basal, profiling panel (AID 1164). Further: test concentration not given here. The following applies: higher = more signal.
The nature of test [14]: compound effects on multiple myeloma cell viability – MM1S, calcein-AM fluorescence, 48 h, basal, profiling panel (AID 1165).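 Further: viability of MM1S multiple myeloma cells under basal unstimulated conditions; test concentration not given here.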 The following applies: higher = more signal.
Test [15] can be described thus: calcein-AM signal in unstimulated myeloma cells – cell-based, calcein-AM fluorescence, 48 h, PK04 Diversity Set, profiling panel (AID 1166).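 Further: cells grown under basal conditions without added stimulus; test concentration not given here.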 The following applies: RPMI8226 myeloma viability, higher = more signal.
A short description of test [16]: JC-1 mitochondrial signal, unstimulated HepG2 cells – cell-based, JC-1 fluorescence, 24 h, 100 nL compound, profiling panel (AID 1167). Further: test concentration not given here. The following applies: HepG2 mitochondrial potential, higher = more signal.
Test [17] is described as follows: JC-1 mitochondrial signal, unstimulated adipocytes – cell-based, JC-1 fluorescence, 3T3-L1 adipocytes, 24 h, 100 nL compound, profiling panel (AID 1168). Further: test concentration not given here. The following applies: JC-1 mitochondrial fluorescence, higher = more signal, called active from +8 up or from −8 down.
Test [18] is described as follows: JC-1 mitochondrial signal, unstimulated myeloma cells – cell-based, JC-1 fluorescence, RPMI8226, 24 h, 100 nL compound, profiling panel (AID 1169). Further: test concentration not given here. As to conditions: JC-1 mitochondrial potential fluorescence, higher = more signal.
The nature of test [19]: JC-1 mitochondrial signal, unstimulated MM1S myeloma – cell-based, JC-1 fluorescence, 24 h, 100 nL compound, profiling panel (AID 1170). Further: test concentration not given here. As to conditions: MM1S mitochondrial potential, higher = more signal.
Test [20] can be described thus: resazurin metabolic signal in A549 cells – cell-based, resazurin fluorescence, 24 h, PK04 Diversity Set, profiling panel (AID 1171). Further: test concentration not given here. The following applies: A549 viability, higher = more signal, called active from +8 up or from −8 down. In general terms: Alamar Blue is a resazurin reagent that responds to reducing activity.

For the compound `COc1ccc([Si](C)(C)[C@H]2[C@H](CC(=O)N3Cc4ccccc4C[C@H]3CO)O[C@@]3(C(=O)N(Cc4cccc(N5CCCCC5=O)c4)c4ccccc43)[C@@H]2C)cc1`, the z-score in test [1] was -0.431 (inactive); in test [3], 3.41 (inactive); in test [4], 0.966 (inactive); in test [5], 0.357 (inactive); in test [6], 0.549 (inactive); in [7] it was 1.83. The z-score in [8] was -0.508 (inactive); in test [9], 0.916 (inactive); in test [10], -0.169; in test [11] it was -0.463; in test [12], 0.785; in [13], -0.229. The z-score in test [14] is -1.87; in [15] it was -3.08; in test [16], -0.189; in test [17], -0.198 (inactive); in test [18], -1.07; in test [19], -1.46. The z-score in [20] was -0.646 (inactive). Besides, the composite z-score in test [2] came to 0.0391.

Take `COC(=O)[C@@]1(Cc2ccc(OC)cc2)[C@H]2c3cc(C(=O)N(C)C)n(Cc4ccccc4)c3C[C@H]2CN1C(=O)c1ccccc1`: the z-score in [1] was -1.25 (inactive); in test [3], 0.49 (inactive); in test [4], 0.194 (inactive); in test [5], -1.39 (inactive); in test [6] it was 0.594 (inactive); in test [7] it was 0.686. Moreover, the z-score was -1.52 (inactive) in test [8]; -1.09 (inactive) in test [9]; 2.49 in test [10]; 0.0457 in [11]; 0.245 in test [12]; -2.3 in test [13]. Besides, the z-score is -2.27 in test [14]; -2.17 in test [15]; 2.45 in test [16]; -0.45 (inactive) in [17]; -0.398 in [18]; -1.85 in [19]. Further, the z-score in [20] is 0.616 (inactive). Further, the composite z-score in [2] stood at 0.748.

`CC(C)(C)N1CC=CC23O[C@@H]4C=CCOC(=O)[C@@H]4[C@H]2C(=O)N(CCCO)[C@@H]3C1=O` (stereo not given in full): the z-score in test [1] is 0.799 (inactive); in [3] it was -0.103 (inactive); in test [4], -0.831 (inactive); in [5] it was 0.858 (inactive); in [6], -1.53 (inactive); in test [7] it was 0.364. For the same compound, the z-score in [8] was -0.693 (inactive); in [9] it was -0.00336 (inactive); in [10], -1.09; in test [11], 0.495; in [12], 1.55; in test [13], -0.0446. For the same compound, the z-score is 0.656 in test [14]; -0.664 in test [15]; -0.57 in [16]; -0.272 (inactive) in test [17]; -0.379 in test [18]; 0.745 in [19]. Further, the z-score in test [20] was -0.89 (inactive). In addition, in test [2], the composite z-score is -0.429.

For the compound `[N-]=[N+]=Nc1ccccc1C[C@]1(C(=O)NCc2ccccc2)N=C(c2ccc(OCCCO)cc2)O[C@H]1c1ccccc1`, the z-score is 0.383 (inactive) in [1]; 17.6 (active) in test [3]; 3.08 (inactive) in [4]; 1.14 (inactive) in test [5]; 0.786 (inactive) in [6]; -0.16 in test [7]. In addition, the z-score is -0.172 (inactive) in [8]; 1.45 (inactive) in test [9]; 1.03 in [10]; -1.66 in [11]; -0.651 in test [12]; -1.14 in test [13]. Further, the z-score in test [14] is -2.41; in test [15], -2.86; in test [16] it was 1.88; in [17], -0.095 (inactive); in test [18] it was -1.13; in [19] it was -1.73. In addition, the z-score in [20] was -0.395 (inactive). The composite z-score in test [2] is 0.394.

With `CCOc1cc(C(O)C2C=CC3C(=O)N(C)C(=O)C3N2N2CCCCC2)ccc1O` (stereo not given), the z-score in test [1] was -0.794 (inactive); in [3], 1.5 (inactive); in test [4], 1.66 (inactive); in test [5], 0.0675 (inactive); in [6], 1.12 (inactive); in [7] it was -0.599. For the same compound, the z-score in test [8] is -1.96 (inactive); in test [9] it was -3.83 (inactive); in [10] it was -3.11; in test [11], 0.256; in test [12], -0.413; in test [13], -0.07. The z-score is -0.224 in [14]; 0.294 in [15]; -0.788 in test [16]; -0.0873 (inactive) in test [17]; -0.109 in test [18]; 0.0215 in [19]. Besides, in [20], the z-score was -0.296 (inactive). Further, the composite z-score in [2] is 0.267.
